Residue numbers refer to the chain shown, from its start. Numbers in names are those of the source.

These results are taken from article PMC11102866, “Nucleosome-bound NR5A2 structure reveals pioneer factor mechanism by DNA minor groove anchor competition”.

For test [1], the target named is NR5A2 wild type;histone octamer (Homo sapiens;, UniProt O00482;C0HKE1;Q6ZWY9;P84244;P62806 1-541;2-130;2-126;2-136;2-103, |). Kind of test: SeEN-seq (EMSA of nucleosome library followed by sequencing); 0.8 uM human NR5A2; 20 mM Tris-HCl pH 7.5, 120 mM NaCl, 1 mM MgCl2, 10 uM ZnCl2, 1 mM DTT, 100 ug/ml BSA, room temperature, 30 min; 0.1 uM nucleosome library; high values mean tight binding.

For test [2], the target named is mouse Nr5a2 wild type;histone octamer (Mus musculus;, UniProt P45448;C0HKE1;Q6ZWY9;P84244;P62806 1-560;2-130;2-126;2-136;2-103, |). As to the kind of experiment: SeEN-seq (EMSA of nucleosome library followed by sequencing); 1.2 uM mouse Nr5a2; 20 mM Tris-HCl pH 7.5, 120 mM NaCl, 1 mM MgCl2, 10 uM ZnCl2, 1 mM DTT, 100 ug/ml BSA, room temperature, 30 min; 0.1 uM nucleosome library; high values mean tight binding.

B1: 69 (nucleosome)
DNA 1: ATCCTGGAGAATCCCGGTGCCGAGGCCGCTCAATTGGTCGTAGACAGCTCTAGCACCGCTTAAACGCACGTTCAAGGCCACCCCCGCGTTTTAACCGCCAAGGGGATTACTCCCTAGTCTCCAGGCACGTGTCAGATATATACATCCTGTGAT
DNA 2: ATCACAGGATGTATATATCTGACACGTGCCTGGAGACTAGGGAGTAATCCCCTTGGCGGTTAAAACGCGGGGGTGGCCTTGAACGTGCGTTTAAGCGGTGCTAGAGCTGTCTACGACCAATTGAGCGGCCTCGGCACCGGGATTCTCCAGGAT
modifications: reconstituted with mouse histones H2A, H2B, H3.3 and H4
For B1, the binding signal in test [1] is 0.77 log2 enrichment (bound/unbound, relative to Widom 601); in test [2], 0.872 log2 enrichment (bound/unbound, relative to Widom 601).

B2: 71 (nucleosome)
DNA 1: B1 DNA 1 with T72A, A74T, A75C, G76A, G77A, C78G, C79G, A80C, C82A
DNA 2: B1 DNA 2 with G72T, T74G, G75C, G76C, C77T, C78T, T79G, T80A, A82T
modifications: reconstituted with mouse histones H2A, H2B, H3.3 and H4
As for B2, the binding signal in test [1] was 1.13 log2 enrichment (bound/unbound, relative to Widom 601); in test [2], 1.45 log2 enrichment (bound/unbound, relative to Widom 601).

B3: 72 (nucleosome)
DNA 1: B1 DNA 1 with T72A, A74G, A75T, G76C, G77A, C78A, C79G, A80G, C83A
DNA 2: B1 DNA 2 with G71T, T74C, G75C, G76T, C77T, C78G, T79A, T80C, A82T
modifications: reconstituted with mouse histones H2A, H2B, H3.3 and H4
As to B3, the binding signal was 1 log2 enrichment (bound/unbound, relative to Widom 601) in test [1] and 1.27 log2 enrichment (bound/unbound, relative to Widom 601) in test [2].

B4: 70 (nucleosome)
DNA 1: B1 DNA 1 with T72A, C73T, A74C, G76A, C78G, A80C, C81A
DNA 2: B1 DNA 2 with G73T, T74G, G76C, C78T, T80G, G81A, A82T
modifications: reconstituted with mouse histones H2A, H2B, H3.3 and H4
Turning to B4, the binding signal in test [1] was 1.27 log2 enrichment (bound/unbound, relative to Widom 601); in test [2], 1.51 log2 enrichment (bound/unbound, relative to Widom 601).

B5: 64 (nucleosome)
DNA 1: ATCCTGGAGAATCCCGGTGCCGAGGCCGCTCAATTGGTCGTAGACAGCTCTAGCACCGCTTAAACGTCAAGGCCAGCTGTCCCCCGCGTTTTAACCGCCAAGGGGATTACTCCCTAGTCTCCAGGCACGTGTCAGATATATACATCCTGTGAT
DNA 2: ATCACAGGATGTATATATCTGACACGTGCCTGGAGACTAGGGAGTAATCCCCTTGGCGGTTAAAACGCGGGGGACAGCTGGCCTTGACGTTTAAGCGGTGCTAGAGCTGTCTACGACCAATTGAGCGGCCTCGGCACCGGGATTCTCCAGGAT
modifications: reconstituted with mouse histones H2A, H2B, H3.3 and H4
Regarding B5, the binding signal in test [1] was 0.83 log2 enrichment (bound/unbound, relative to Widom 601); in test [2], 0.992 log2 enrichment (bound/unbound, relative to Widom 601).

B6: 65 (nucleosome)
DNA 1: B5 DNA 1 with T67C, C68T, A69C, G71A, C73G, A75C, G76A
DNA 2: B5 DNA 2 with C78T, T79G, G81C, C83T, T85G, G86A, A87G
modifications: reconstituted with mouse histones H2A, H2B, H3.3 and H4
As to B6, the binding signal in test [1] was 0.891 log2 enrichment (bound/unbound, relative to Widom 601); in test [2], 1.14 log2 enrichment (bound/unbound, relative to Widom 601).

B7: 8 (nucleosome)
DNA 1: ATCCTGGAGATCAAGGCCACCGAGGCCGCTCAATTGGTCGTAGACAGCTCTAGCACCGCTTAAACGCACGTACGCGCTGTCCCCCGCGTTTTAACCGCCAAGGGGATTACTCCCTAGTCTCCAGGCACGTGTCAGATATATACATCCTGTGAT
DNA 2: ATCACAGGATGTATATATCTGACACGTGCCTGGAGACTAGGGAGTAATCCCCTTGGCGGTTAAAACGCGGGGGACAGCGCGTACGTGCGTTTAAGCGGTGCTAGAGCTGTCTACGACCAATTGAGCGGCCTCGGTGGCCTTGATCTCCAGGAT
modifications: reconstituted with mouse histones H2A, H2B, H3.3 and H4
For the molecule B7, the binding signal in test [1] is 2.08 log2 enrichment (bound/unbound, relative to Widom 601); in test [2], 1.69 log2 enrichment (bound/unbound, relative to Widom 601).

B8: 9 (nucleosome)
DNA 1: B7 DNA 1 with T11A, C12T, A13C, G15A, C17G, A19C, C20A
DNA 2: B7 DNA 2 with G134T, T135G, G137C, C139T, T141G, G142A, A143T
modifications: reconstituted with mouse histones H2A, H2B, H3.3 and H4
Consider B8, for which the binding signal in test [1] is 3.63 log2 enrichment (bound/unbound, relative to Widom 601); in test [2], 3.37 log2 enrichment (bound/unbound, relative to Widom 601).

B9: 62 (nucleosome)
DNA 1: ATCCTGGAGAATCCCGGTGCCGAGGCCGCTCAATTGGTCGTAGACAGCTCTAGCACCGCTTAAATCAAGGCCAGCGCTGTCCCCCGCGTTTTAACCGCCAAGGGGATTACTCCCTAGTCTCCAGGCACGTGTCAGATATATACATCCTGTGAT
DNA 2: ATCACAGGATGTATATATCTGACACGTGCCTGGAGACTAGGGAGTAATCCCCTTGGCGGTTAAAACGCGGGGGACAGCGCTGGCCTTGATTTAAGCGGTGCTAGAGCTGTCTACGACCAATTGAGCGGCCTCGGCACCGGGATTCTCCAGGAT
modifications: reconstituted with mouse histones H2A, H2B, H3.3 and H4
Take B9: the binding signal is 1.24 log2 enrichment (bound/unbound, relative to Widom 601) in test [1] and 1.27 log2 enrichment (bound/unbound, relative to Widom 601) in test [2].

B10: 68 (nucleosome)
DNA 1: B1 DNA 1 with T72C, C73A, A75G, G77C, C79A, A80T
DNA 2: B1 DNA 2 with T74A, G75T, C77G, T79C, G81T, A82G
modifications: reconstituted with mouse histones H2A, H2B, H3.3 and H4
On to B10, for which the binding signal in test [1] was 0.625 log2 enrichment (bound/unbound, relative to Widom 601); in test [2], 0.543 log2 enrichment (bound/unbound, relative to Widom 601).

B11: 67 (nucleosome)
DNA 1: B9 DNA 1 with T65C, C66G, A67C, G69C, G70T, C72A, C75G, G76C, T78A
DNA 2: B9 DNA 2 with A76T, C78G, G79C, G82T, C84A, C85G, T87G, G88C, A89G
modifications: reconstituted with mouse histones H2A, H2B, H3.3 and H4
For the molecule B11, the binding signal in test [1] is 0.806 log2 enrichment (bound/unbound, relative to Widom 601); in test [2] it was 0.96 log2 enrichment (bound/unbound, relative to Widom 601).

B12: 63 (nucleosome)
DNA 1: B5 DNA 1 with G66T, T67C, C68A, A70G, G72C, C74A, A75C
DNA 2: B9 DNA 2 with C80T, T81G, G83C, C85T, T87G, G88A, A89G
modifications: reconstituted with mouse histones H2A, H2B, H3.3 and H4
Consider B12, for which the binding signal is 1.09 log2 enrichment (bound/unbound, relative to Widom 601) in test [1] and 1.1 log2 enrichment (bound/unbound, relative to Widom 601) in test [2].

B13: 60 (nucleosome)
DNA 1: ATCCTGGAGAATCCCGGTGCCGAGGCCGCTCAATTGGTCGTAGACAGCTCTAGCACCGCTTATCAAGGCCAACGCGCTGTCCCCCGCGTTTTAACCGCCAAGGGGATTACTCCCTAGTCTCCAGGCACGTGTCAGATATATACATCCTGTGAT
DNA 2: ATCACAGGATGTATATATCTGACACGTGCCTGGAGACTAGGGAGTAATCCCCTTGGCGGTTAAAACGCGGGGGACAGCGCGTTGGCCTTGATAAGCGGTGCTAGAGCTGTCTACGACCAATTGAGCGGCCTCGGCACCGGGATTCTCCAGGAT
modifications: reconstituted with mouse histones H2A, H2B, H3.3 and H4
In the case of B13, the binding signal was 0.819 log2 enrichment (bound/unbound, relative to Widom 601) in test [1] and 0.573 log2 enrichment (bound/unbound, relative to Widom 601) in test [2].

B14: 66 (nucleosome)
DNA 1: B9 DNA 1 with T65C, C66G, A67C, G69T, G70C, C71A, C72A, A73G, G76C, C77A
DNA 2: B13 DNA 2 with G77T, C78G, G81C, G85A, C86T, C87G, T88C, T89G, G90T, A91T
modifications: reconstituted with mouse histones H2A, H2B, H3.3 and H4
Turning to B14, the binding signal was 1.05 log2 enrichment (bound/unbound, relative to Widom 601) in test [1] and 1.15 log2 enrichment (bound/unbound, relative to Widom 601) in test [2].

B15: 61 (nucleosome)
DNA 1: B13 DNA 1 with T63A, C64T, A65C, G67A, C69G, A71C
DNA 2: B13 DNA 2 with T83G, G85C, C87T, T89G, G90A, A91T
modifications: reconstituted with mouse histones H2A, H2B, H3.3 and H4
For the molecule B15, the binding signal in test [1] was 0.699 log2 enrichment (bound/unbound, relative to Widom 601); in test [2] it was 0.779 log2 enrichment (bound/unbound, relative to Widom 601).
